# Screening results (PubChem BioAssay)
# Hits are enriched below; roughly 4.5% of the tested compounds scored in any of these assays.
# 697 NFkB inh – lowers PMA/ionomycin-induced NF-kB signal in 697 B cells. 330,000 tested, 0.33% active. AID 435022. 697 B-cell NF-kB luciferase reporter, 16 h. inhibition, % at 4 µM; in the data active = inhibition above about 35%
# aSyn 5UTR inh – 5' untranslated region of α-synuclein, MLPCN primary screen; alpha-synuclein 5'UTR reporter, inhibitor activity; 300,000 tested, 0.82% active; inhibition, % (tested at 7.5 µM); in the data active = inhibition above about 60%;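 also: H4 neuroglioblastoma cells stably carrying SNCA 5'UTR luciferase fusion; 0% = DMSO wells and 100% = positive control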
# Jurkat NFkB inh – lowers PMA/ionomycin-induced NF-kB signal in Jurkat cells | PMA/ionomycin-induced NF-kB luciferase reporter, luminescence | inhibition, % at 4 µM | 330,000 tested, 0.53% active | AID 435003; in the data active = inhibition above about 50%
# Gli-Sufu antag – antagonists of Gli-Sufu signaling. 340,000 tested, 0.74% active. AID 588413. inhibition, % at 5 µM. Sufu-KO-LIGHT fibroblasts, Gli luciferase reporter luminescence;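 active = inhibition above about 55%, limit read from the data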;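 also: 0% = DMSO-treated cells and 100% = wells with medium but no cells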
# Mdm2 MdmX PPI – inhibitors of human Mdm2/MdmX interaction. O15151+Q00987. inhibition, % at 8 µM. 330,000 tested, 3% active. AID 485346. SaOS-2 split-luciferase Mdm2/MdmX complementation, luminescence;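 active = inhibition of at least 50% at 8 µM in the primary screen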
# CSC inhib – cancer stem cell inhibition | cancer stem cell-like cells viability, luminescence | inhibition, % at 7.5 µM | 300,000 tested, 1.1% active | AID 2717; in the data active = inhibition above about 75%; tested in HMLE shEcad cells
# 697 NFkB conf – inhibitors of the PMA/ionomycin-induced NF-kB reporter in 697 B cells, retest | 697 B-cell NF-kB luciferase, 16 h | shares compounds with 697 NFkB inh | inhibition, % at 4 µM | 2,000 tested, 35% active | AID 449746; in the data active = inhibition mostly above about 28%, no sharp cut-off; inactive = mostly below about 22%
# Numbers without * were called inactive; i = inactive; nt = no result given.
SMILES,697 NFkB inh,aSyn 5UTR inh,Jurkat NFkB inh,Gli-Sufu antag,Mdm2 MdmX PPI,CSC inhib,697 NFkB conf
Cc1nccc(-c2cccc(N/N=C(\C#N)C(=O)c3ccccc3)c2)n1,2,11,-2,12,44,24,nt
CCOC(=O)c1ccc(NC(=O)CSc2nnc(CNC(=O)c3c(F)cccc3Cl)o2)cc1,9,-5,9,33,18,3,nt
CCc1cc2cccc(C)c2nc1SCC(=O)Nc1cc(C)on1,-26,25,-4,-2,20,30,nt
O=C(O)c1ccc(N=Nc2c(O)[nH]c3cc(Cl)ccc23)cc1,-332,-294,-91,-115,-205,-31,-314
ClCCn1cnc2c(SCc3ccccc3)ncnc21,nt,nt,nt,-44,nt,nt,nt
COCCNC(=O)/C(C#N)=C/c1ccc(-c2ccc(OC)cc2[N+](=O)[O-])o1,35*,12,1,-1,42,4,19
COc1ccc(/C=C2\SC(=S)N(CCC(=O)Nc3cccc(O)c3)C2=O)cc1,47*,-6,0,-25,9,nt,54*
COc1ccc(-c2oc(=O)c3cc(OC)c(OC)cc3c2-c2ccc3c(c2)OCO3)cc1,15,nt,-25,5,25,9,nt
COc1ccc(Br)cc1CNC(=O)CCNC(=O)Cn1ccc2ccccc2c1=O,8,19,4,35,15,-4,nt
CCN(C(=O)CN1C(=O)NC2(CCc3ccccc32)C1=O)C1CCCCC1 (stereo not drawn),42*,-2,8,-2,-3,-7,22
CCOc1ccc(NC(=O)Cc2ccc(S(=O)(=O)N3CCCCC3)cc2)cc1OCC,-2,nt,-4,2,10,-9,nt
O=c1[nH]c(CSc2ccccn2)nc2c1oc1ccccc12,-130,31,-21,-32,5,3,nt
CC(C)Cc1nnc(NC(=O)c2ccc3c(c2)OCCO3)s1,-268,nt,-128,-88,-141,nt,-193
O=[N+]([O-])c1ccc(Sc2cc[n+]([O-])c3ccccc23)c([N+](=O)[O-])c1,37*,-19,28,-1,23,59,50*
O=C(O)c1ccc(-c2noc(-c3ccc(F)cc3)n2)cc1,-313,-93,-75,-94,-110,8,-283
CC(C)C(=O)Nc1ccc(NC(=O)c2ccc3c(c2)OCO3)cc1,50*,-34,-12,3,10,-5,43*
COc1ccc2[nH]c3c(c2c1)CCN1C(=O)C(CC(=O)NCc2cccc(C(F)(F)F)c2)C[C@H](C(=O)N(C(C)C)C(C)C)[C@@]31C (stereo partly drawn),35*,nt,nt,1,39,nt,24
CC1CCN(C(=O)CCCOc2cc(=O)n(C)c3ccccc23)CC1,38*,11,8,11,27,3,38*
CC(C)(C)c1ccc(C(=O)N2CCN(CCNC(=O)C(=O)NCc3ccccc3)CC2)cc1,-29,22,-13,7,5,-6,nt
O=C(CCCN1C(=O)/C(=C/c2ccccc2Cl)SC1=S)NNC(=O)c1ccc(Cl)cc1Cl,60*,71*,27,26,46,-15,39*
Cc1sc2ncnc(SCC(=O)N3CCCC(C(F)(F)F)C3)c2c1C (stereo not drawn),-63,-3,9,-6,-34,-1,nt
CCNC(=O)C(=O)NCc1ccncc1,6,13,5,-6,-8,-5,nt
O=C(Nc1ccc(C(=O)N2CCCC2)cc1)c1ccccc1F,-13,-65,-19,-34,-26,-3,nt
COc1ccc(CC(=O)Nc2cccc(-c3ccc4nnc(C)n4n3)c2)cc1,35,-4,20,14,22,-27,29*
COc1ccc(C(=O)N2CCc3c([nH]c4ccccc34)C2C(F)(F)F)cc1 (stereo not drawn),0,10,9,-2,26,1,nt
SMILES,697 NFkB inh,aSyn 5UTR inh,Jurkat NFkB inh,Gli-Sufu antag,Mdm2 MdmX PPI,CSC inhib,697 NFkB conf
COc1ccc(-c2csc3nc(-c4cccnc4)nc(N4CCC(C(N)=O)CC4)c23)cc1OC,39*,-10,15,21,42,-3,26*
CNC(=S)N(Cc1ccc(OC)cc1)Cc1cc2ccc(C)cc2[nH]c1=O,5,15,-2,4,3,-8,nt
Cc1ccc(Cn2c(NCCCn3ccnc3)nc3c2c(=O)n(C)c(=O)n3C)cc1,6,2,21,-4,20,-15,nt
CCCn1c(SCC(=O)c2ccc3c(c2)NC(=O)CO3)nc2ccccc21,-21,-12,-22,5,39,0,nt
CCc1ccc(/C=N/NC(=O)c2cc(-c3ccccc3OC)nc3ccccc23)s1,-3,20,-9,2,24,nt,nt
COc1ccc(/C=C/C(=O)Nc2ccccc2C(=O)N2CCCC2)cc1,-45,-86,-16,-7,4,-8,nt
COc1ccc(C(=O)N/N=C/c2sc(N3CCOCC3)nc2-c2ccccc2)cc1OC,41*,16,2,-3,33,7,32*
O=C(Nc1ncc(Cc2cccc(Cl)c2)s1)c1cccs1,-118,-192,-40,-25,-42,nt,nt
COc1ccc(NC(=O)C2CCCN2C(=O)Oc2ccccc2)cc1 (stereo not drawn),16,5,2,-4,18,1,nt
COc1ccccc1NC(=O)N1CCc2c([nH]c3ccccc23)C1C(F)(F)F (stereo not drawn),35*,2,13,2,5,8,8
Cc1nc2cc(-c3ccccc3)nn2c(C)c1CCC(=O)NC(C)c1ccc2c(c1)OCCO2 (stereo not drawn),35*,52,2,17,-2,-8,23
CC1Sc2ccc(S(=O)(=O)CCC(=O)N3CCc4ccccc43)cc2NC1=O (stereo not drawn),1,-3,0,-3,14,-1,nt
O=C(CNc1cc(S(=O)(=O)N2CCOCC2)ccc1NCC1CCCO1)Nc1ccc(F)c(F)c1 (stereo not drawn),13,5,-12,-6,-8,nt,nt
N#Cc1cnn2c1nc(N1CCOCC1)c1ccccc12,36*,50,-2,-20,16,-7,18
Cc1onc(-c2c(Cl)cccc2Cl)c1/C(N)=N/OC(=O)C(C)(C)C,20,4,1,3,2,nt,nt
CC(C)C(=O)Nc1ccc(S(=O)(=O)N2CCC(c3nc4ccccc4[nH]3)CC2)cc1,5,11,0,17,14,-7,nt
O=C(c1ccc2c(c1)C(=O)N(CCCO)C2=O)c1ccc2c(c1)C(=O)N(CCCO)C2=O,-5,nt,-6,23,8,-13,nt
COc1ccc(C(=O)Nc2nnc(Cc3cccs3)s2)cc1OC,36*,26,12,-8,19,64,37*
C=C[C@@H]1c2c(F)cccc2N(S(=O)(=O)c2ccc(C)cc2)[C@H](c2ccc(C(=O)OC)cc2)C1(C#N)C#N,-2,nt,3,-13,14,15,nt
Cc1nc(Nc2ccc(C(=O)O)cc2)sc1-c1ccccc1,-284,-1,-36,-60,-179,1,-401
CCOC(=O)c1c(CNc2ccncc2)n(C)c2cc(Br)c(O)cc12,3,-62,6,14,21,0,nt
O=S(=O)(NCC1CCCO1)c1ccc(S(=O)(=O)N(Cc2ccc(F)cc2)Cc2ccccn2)cc1 (stereo not drawn),20,21,5,1,-14,4,nt
O=C(CNC(=O)c1cn2ccccc2n1)Nc1ccc(F)c(F)c1,-49,-209,-62,-24,-43,-5,nt
CN(C)S(=O)(=O)c1ccc(C(=O)NCC(=O)N/N=C/c2ccccc2Cl)cc1,3,12,6,4,0,-12,nt
CCOC(=O)Cc1csc(NC(=S)NC(=O)c2ccc(Cl)cc2)n1,45*,3,9,9,12,-4,76*
